Read-outs that look alike come from different tables or passages of the source. The campaign covered roughly 13,000 compounds. About 3,200 (25%) showed an effect of 50% or more. Some of the results follow.
System: P. falciparum stage V gametocytes
Parameters: BacTiter-Glo ATP luminescence viability of purified stage V gametocytes in 384-well plates, per cent inhibition versus DMSO
Conditions: 48 h, 5 µM, inhibitor

SMILES	% Inhibition	% Inhibition (% Inhibition)
CNC(=O)c1ccccc1Nc1nc(Nc2ccc(N3CCOCC3)cc2)ncc1Cl [TCMDC-134144]	-63.52%	–
O=C(NCCN1CCOCC1)c1ccc(-c2ccc(CNCCCc3ccccc3)cc2)nc1 [TCMDC-134245]	16.29%	–
O=C(Nc1ccc(N2CCNCC2)nc1)c1oc(-c2ccccc2)nc1C(F)(F)F [TCMDC-135131]	3.26%	–
CN1CC=C(c2c[nH]c3ccc(-c4ccccc4)cc23)CC1 [TCMDC-138962]	-5.151%	–
c1ccc2c3c([nH]c2c1)C(c1ccc2c(c1)CCO2)N(c1ncnc(N2CCN(CCCN4CCOCC4)CC2)n1)CC3 (stereo not shown) [TCMDC-138517]	42.57%	–
CCOC(=O)c1ccc(NC(=O)Nc2ccc(-c3cccc(-c4nc5ccccc5[nH]4)c3)cc2)cc1 [TCMDC-133270]	-42.41%	–
Cc1cc(N[C@@H](Cc2ccccc2)C(=O)Nc2ccccc2)nc(NCCc2ccc(F)cc2)n1 [TCMDC-134790]	26.02%	–
COc1ccc(-c2ccc(NC(=O)c3ccc(C#N)cc3)cc2)cc1CN1CCC(O)CC1 [TCMDC-132522]	-51.71%	–
CC(=O)N(C)c1cccc(C(=O)Nc2cccc(-c3cccc(-c4nc5c(C)cccc5[nH]4)c3)c2)c1 [TCMDC-137071]	44.44%	–
COc1ccc(CNCc2ccc(-c3cccc(-c4nc5ccccc5[nH]4)c3)cc2)cc1.O=C(O)C(F)(F)F [TCMDC-132546]	33.45%	–
Cc1cccc2[nH]c(-c3cccc(-c4ccc(NC(=O)Nc5ccc(Cl)cc5)cc4)c3)nc12 [TCMDC-133177]	12.12%	–
CCOc1cc(C(=O)Nc2ccccc2N2CCN(S(C)(=O)=O)CC2)cc(OCC)c1OCC [TCMDC-124994]	1.091%	–
Cc1noc(C)c1-c1ccc2c(Nc3ccccc3C(C)(C)C)c(C(=O)NCc3ccc(C(F)(F)F)cc3)cnc2c1.Cl [TCMDC-136348]	-20.49%	–
Cc1[nH]c(C)c(-c2ccc(Oc3ccc(Cl)cc3)c(Cl)c2)c(=O)c1Br [TCMDC-137409]	21.95%	–
COc1ccc2ncc(C#N)c(CCN3CCC(NCc4ccc5c(n4)NC(=O)CS5)CC3)c2n1 [TCMDC-135188]	-9.823%	–
COc1ccc(-c2cc(C(=O)N[C@@H](CC3CCCCC3)C(=O)NCCN3CCCCC3)ccc2O)cc1 [TCMDC-140805]	23%	–
COCCNC(=O)C1CCN(C(c2ccc(Cl)cc2)c2ccc(Cl)cc2)CC1 [TCMDC-135519]	-9.136%	–
CCOC(=O)CC[C@@H](NC(=O)c1ccc(NCc2ccc3ccc4nc(C)[nH]c(=O)c4c3c2)cc1F)C(=O)N[C@@H](Cc1c[nH]c2ccccc12)C(=O)OCC [TCMDC-137320]	27.07%	–
CCNC(=O)Nc1ccc(N(C)c2ccnc(Nc3ccc(CS(C)(=O)=O)cc3)n2)cc1 [TCMDC-138759]	-39.6%	–
O=C(/C=C/c1ccc(Cl)c(Cl)c1)NC1CCN(Cc2ccc(O)cc2)C1 (stereo not shown) [TCMDC-141739]	26.39%	–
O=C(NC1CCC(CN2CCC(c3c[nH]c4ccccc34)CC2)CC1)c1cc(-c2ccccc2Cl)oc1C(F)(F)F (stereo not shown) [TCMDC-140358]	4.446%	–
CC(C)Sc1nc2c(c(=O)n1Cc1ccco1)C1(CCCC1)Cc1ccccc1-2 [TCMDC-125844]	9.662%	–
CN(C)CCCOc1ccc(CCCCc2ccc(Cl)cc2C(=O)c2ccccc2)cc1 [TCMDC-131856]	31.42%	–
Cc1[nH]c(C)c(-c2ccc(Oc3cc(Cl)cc(Cl)c3)cc2)c(=O)c1Cl [TCMDC-137391]	69.19%	–

SMILES	% Inhibition	% Inhibition (% Inhibition)
Cc1ccc(C(=O)Cn2nc(-c3ccc(C)c(S(=O)(=O)N4CCCC4)c3)ccc2=O)cc1 [TCMDC-124704]	-26.21%	–
CCOc1c(Cl)cc(Cl)cc1CNCCCNc1nc2ccccc2[nH]1 [TCMDC-140104]	21.3%	–
COc1cccc(C(=O)C2CC2CN(C)CC(O)c2cc(C)c(OC)cc2C)c1 (stereo not drawn) [TCMDC-136802]	18.93%	–
CCn1c(-c2nonc2N)nc2c(-c3cccc(NC(=O)NC45CC6CC(CC(C6)C4)C5)c3)ncc(OCCCN)c21 [TCMDC-136246]	20.74%	–
NC(=O)COc1cccc2c1CCN(CCN1CCC(NC(=O)c3ccc(-c4ccc(Cl)cc4)cc3)CC1)C2 [TCMDC-135479]	-28.95%	–
CN1CCN(CCNc2c3ccccc3nc3c2ccc2ccccc23)CC1 [TCMDC-137723]	92.22%	–
CSc1cccc(NC(=O)Nc2ccc(I)c(OCCN(C)C)c2)c1 [TCMDC-139123]	6.817%	–
CCN(CC)CCCCCNc1c2ccc(Cl)cc2nc2ccc(OC)cc12 [TCMDC-137514]	94.78%	–
Cc1cc(NC(=O)Nc2cccc(N(C)C)c2)c2ccccc2n1 [TCMDC-138955]	-40.58%	–
Cc1ccc2[nH]c(-c3ccc(C(=O)NCc4ccc(Cl)c(Cl)c4)cc3)nc2c1C [TCMDC-140450]	11.51%	–
O=C(/C=C/c1ccccc1O)NCCCCCN1CCC(c2c[nH]c3ccccc23)CC1 [TCMDC-139697]	92.48%	–
CC(C)Sc1nc(-c2ccccc2)nc2c1COC(C)(C)C2 [TCMDC-125132]	-39.31%	–
COc1ccc(NC(=O)c2ccc(-c3cc(NC(=O)c4ccnc(N5CCCC5)c4)ccc3C)s2)cc1N1CCN(C)CC1 [TCMDC-136373]	32.31%	–
CN1CCN(c2nsc3ccc(-c4ccc(OCCN5CCCC5)cc4)cc23)CC1 [TCMDC-133436]	111.5%	–
CC1(C)N=C(N)N=C(N)N1OCCOc1ccc2ccccc2c1 [TCMDC-131609]	-8.756%	–
COc1ccc(Cl)cc1-c1nc(C(=O)NCCN2CCCCC2)c(C(C)C)s1 [TCMDC-133715]	16.92%	–
COc1ccc(O)c(Cc2cnc3nc(N)[nH]c(=O)c3c2C)c1 [TCMDC-137766]	-34.15%	–
CCCC(C)Nc1nc(C)cc(N[C@@H](Cc2ccccc2)C(=O)NCc2cccc(F)c2)n1 (stereo partly shown) [TCMDC-134764]	-38.43%	–
CC(CN(C)C)C(=O)Nc1ccc(-c2ccc(-c3nc4ccc(F)cc4[nH]3)cc2)cc1 (stereo not shown) [TCMDC-136778]	6.212%	–
COc1cc2c(cc1OC)CN(CCc1ccc(NC(=O)c3cc4cc(Cl)ccc4[nH]3)cc1)CC2 [TCMDC-138249]	-9.297%	–
COCCNCc1cccc(-c2ccccc2CN(C(=O)Nc2ccccc2)C2CCN(Cc3ccccc3)CC2)c1 [TCMDC-140579]	41.2%	–
CC(C)N1CCN(C(CN2CCN(CCCOc3cccc4ccccc34)CC2)c2ccc(F)cc2)CC1 (stereo not shown) [TCMDC-135494]	68.95%	–
Nc1nc(N)c2c(ccc3ccccc32)n1 [TCMDC-131942]	19.03%	–
CCCCN(CCCC)C(=NC(=N)NCc1ccc(Cl)c(Cl)c1)NCCCCCCNC(=NC(=N)NCc1ccc(Cl)c(Cl)c1)N(CCCC)CCCC [TCMDC-131821]	116.7%	–

SMILES	% Inhibition	% Inhibition (% Inhibition)
NC1=NC(c2ccccc2)(c2cccc(O)c2)C(=O)N1CCCc1ccccc1 (stereo not shown) [TCMDC-132351]	–	-3.76%
CCCCCN1CCCC1CNS(=O)(=O)c1cccc(C(=O)Nc2cccc(C(F)(F)F)c2)c1 (stereo not shown) [TCMDC-133686]	-82.32%	–
N#Cc1ccc(N2CCN(Cc3ccc(-c4cccc(-c5nc6ccccc6[nH]5)c4)cc3)CC2)nc1.O=C(O)C(F)(F)F [TCMDC-133918]	6.117%	–
COc1ccccc1CCNc1ncc(F)c(N[C@@H](Cc2ccccc2)C(=O)NCCc2ccccc2)n1 [TCMDC-134948]	4.371%	–
O=S(=O)(c1ccc2ccccc2c1)N1CCCN(Cc2ccc(OCCCN3CCCCC3)cc2)CC1 [TCMDC-141721]	52.58%	–
Nc1nc(N)c2c(Oc3cccc4ccccc34)cccc2n1 [TCMDC-137739]	-7.537%	–
CC(C)Oc1cc2c(cc1NS(=O)(=O)c1ccc(-c3ccc(Cl)cc3)cc1)CCN(C)CC2 [TCMDC-141459]	21.1%	–
CC(=O)N1N=C(c2ccccc2)Sc2c1nc(-c1ccc(Cl)cc1)n2C(C)=O [TCMDC-125193]	43.76%	–
CCCCc1ccc(CCNCCCCCCNCCc2ccc(O)c(O)c2)cc1 [TCMDC-131281]	122.8%	–
O=C(NCC1CCC(CNCCCc2ccccc2)CC1)c1cc(Cl)cc(Cl)c1 (stereo not drawn) [TCMDC-140679]	-14.35%	–
CCCCCCN1CCCN(Cc2ccc(C(=O)Nc3ccc(CCC)cc3)cc2)CC1 [TCMDC-136424]	9.552%	–
COc1ccc(Nc2nccc(-c3cccc(NC(=O)c4cc5cc(F)ccc5[nH]4)c3)n2)cc1 [TCMDC-133307]	7.51%	–
COc1cc(C(=O)N2CCN(C(C)C)CC2)ccc1CN(C)CCCCN1CCN(c2cccc(Cl)c2Cl)CC1 [TCMDC-136506]	104.3%	–
CCOCCCNc1sc(S(=O)(=O)c2ccccc2)nc1S(=O)(=O)c1ccc(C)cc1 [TCMDC-124750]	20.27%	–
COc1cccc(C2CCN(CCN3CCC(CNC(=O)c4ccc(-c5ccc(C(F)(F)F)cc5)cc4)CC3)CC2)c1 [TCMDC-138830]	71.94%	–
Cc1noc(-c2ccc(NC[C@@H](C)NC[C@H](O)c3cccc(Cl)c3)cc2)n1 [TCMDC-132027]	14.57%	–
CCn1c(Cc2ccccc2)nnc1Sc1ccc([N+](=O)[O-])c(C#N)c1 [TCMDC-135236]	79.04%	–
CN=C(N)c1ccc(NC(=O)C=Cc2ccc(C(=O)Nc3ccc(C(N)=NC)cc3)cc2)cc1 [TCMDC-137193]	77.71%	–
O=C(Nc1ccc(Cn2ncc(N3CCNCC3)c(Cl)c2=O)cc1)Nc1ccc(-c2ccccc2)cc1 [TCMDC-141922]	-25.28%	–
CCNc1cc(C(=O)N[C@@H](Cc2ccccc2)[C@H](O)CNC(CC)c2cccc(Cl)c2)cc(N2CCCCS2(=O)=O)c1 (stereo partly shown) [TCMDC-135221]	3.057%	–
CN(C)CCCOc1ccc(CCNCc2cccc(Oc3ccc(Cl)cc3)c2)cc1 [TCMDC-140092]	79.59%	–
C=CCNS(=O)(=O)c1ccc(NC(=O)C(C)Oc2ccc([N+](=O)[O-])cc2)cc1 (stereo not drawn) [TCMDC-125123]	69.95%	–

Source: PMC4552634, “A New Set of Chemical Starting Points with Plasmodium falciparum Transmission-Blocking Potential for Antimalarial Drug Discovery” (PLoS ONE, 2015)
